Screens deposited in PubChem BioAssay by National Center for Advancing Translational Sciences (NCATS).
This is a sample that favours compounds with a hit; in the whole collection about 7.5% have one here.
FLuc counter = qHTS profiling assay for firefly luciferase inhibitor/activator using purifed enzyme and Km concentrations of substrates (counterscreen for miR-21 project); Luciferin 4-monooxygenase (Photinus pyralis), P08659; actives 6.9% (n = 360,000); Potency, µM (titrated, usually from 57.5 µM), for the others: at the top dose activity change, negative = inhibition, actives largely listed as inhibitors; purified FLuc, Km substrates, luminescence inhibition;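 further: plate controls were vehicle for no effect and reference inhibitor for full effect; nearly all actives have a fitted effect of over 55% in size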
Target sequence (P08659 whole entry, looked up): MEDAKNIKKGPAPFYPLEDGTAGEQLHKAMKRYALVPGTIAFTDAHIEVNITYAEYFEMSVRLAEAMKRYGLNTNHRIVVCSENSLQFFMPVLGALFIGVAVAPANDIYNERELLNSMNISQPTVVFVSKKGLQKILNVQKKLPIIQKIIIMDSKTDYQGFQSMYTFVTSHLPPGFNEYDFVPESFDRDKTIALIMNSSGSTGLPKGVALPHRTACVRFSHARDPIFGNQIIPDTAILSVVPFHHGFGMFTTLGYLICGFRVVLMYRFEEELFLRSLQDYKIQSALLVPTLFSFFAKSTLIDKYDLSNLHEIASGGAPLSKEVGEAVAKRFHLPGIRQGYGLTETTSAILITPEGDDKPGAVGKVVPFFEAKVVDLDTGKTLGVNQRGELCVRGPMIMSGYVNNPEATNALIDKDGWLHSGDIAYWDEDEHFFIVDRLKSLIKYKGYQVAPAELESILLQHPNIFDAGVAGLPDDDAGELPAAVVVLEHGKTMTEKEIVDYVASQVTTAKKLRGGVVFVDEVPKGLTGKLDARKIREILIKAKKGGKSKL
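Purified P. pyralis luciferase, 10 nM final, with Km-level 10 uM D-luciferin and 10 uM ATP in 50 mM Tris acetate pH 7.5, 10 mM Mg acetate, 0.01% Tween-20, 0.05% BSA; 6-point qHTS titration about 60 µM downward; luminescence read.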
NPC1 promoter act = qHTS Assay for NPC1 Promoter Activators. actives 2.4% (n = 320,000). Potency, µM (series often up to 9.22 µM), inactives show top-dose activation, usual class: activators. Huh7 NPC1 promoter luciferase reporter, 24 h; further: % of control where 0% means no effect; nearly all actives have a fitted effect of over 60% in size
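Huh7 reporter cells (NPC1 promoter driving luciferase) are dosed with compound for 24 h at 37 °C, 5% CO2; luciferase detection reagent is then added and luminescence measured after 10 min at ambient temperature.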
Luc counter = Counterscreen for Luciferase (Kinase-Glo TM) Inhibition. Luciferin 4-monooxygenase (Photuris pensylvanica), Q27757. Kinase-Glo luciferase, ATP luminescence, 8 min. Potency, µM (doses to about 38.3 µM), for the others: at the highest dose activity change, negative = inhibition, most hits filed as inhibitors. actives 0.28% (n = 200,000). AID 1379, 2008; further: on the % scale 0 is the no-effect control and ±100 the full control effect; nearly all actives have a fitted effect of over 60% in size
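Compounds were added to a substrate mix at pH 7.2 (50 mM imidazole, 10 uM ATP, within the enzyme's linear range), followed by Kinase-Glo detection reagent; luminescence was measured after 8 minutes at ambient temperature.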
ELG1 genotoxic = qHTS screen for small molecules that induce genotoxicity in human embryonic kidney (HEK293T) cells expressing luciferase-tagged ELG1; HEK293T ELG1-luciferase reporter, luminescence, 16 h; Potency, µM (highest dose often 46 µM), for the others: at the top dose activity change, positive = activation, actives largely listed as activators; actives 1.3% (n = 330,000); AID 504466, 2011; further: % of control where 0% means no effect; nearly all actives have a fitted effect of over 60% in size
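HEK293T cells expressing luciferase-tagged ELG1 were treated with compound or DMSO for 16 hr at 37°C. Luciferase activity was then read after 30 min with ONE-Glo at room temperature; rising signal flags genetic stress.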
Rab9 prom act = qHTS Assay for Rab9 Promoter Activators | Huh7 Rab9 promoter-luciferase reporter, luminescence, 24 h | Potency, µM (highest dose often 9.22 µM), for inactives: top-dose activation, negative = inhibition, hits mostly activators | actives 2.8% (n = 320,000) | AID 485297, 2010; further: % of control where 0% means no effect; nearly all actives have a fitted effect of over 60% in size
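Cell-based reporter: Huh7 stable for Rab9 promoter-driven luciferase, plated in reduced-serum medium with 10% FBS at 1500 cells/well, compound-treated 24 h at 37 °C, luminescence read after 10 min reagent.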
SMN2 splice enh = qHTS Assay for Enhancers of SMN2 Splice Variant Expression | Potency, µM (top dose mostly 46.1 µM), without a hit: at the top dose activity change, positive = activation, usual class: activators | HEK293 SMN2-luciferase splicing reporter, luminescence, 30-36 h | actives 2.8% (n = 210,000); further: % of control where 0% means no effect; nearly all actives have a fitted effect of over 55% in size
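HEK293 cells carry an SMN2 […]–luciferase reporter in which exon 7 inclusion puts luciferase in frame. Cells were plated 10-12 h before compound addition, then incubated 30-36 h at 37C. ONE-Glo luminescence was read; sodium butyrate at 4.5 mM final served as control.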
An asterisk follows results filed as active; ? = inconclusive; . = not tested or not shown; [ ] = another dose, or the depositor's remark. The call rests on the fitted dose curve; in most records, active means well fitted curve in the direction sought with a large enough effect; inconclusive means small, poorly fitted or top-dose-only effect, or another doubt; inactive means no such curve, though single readings can be large; an effect the other way counts as inactive or inconclusive. Potency means the concentration at half of the fitted maximal effect.

SMILES | FLuc counter | NPC1 promoter act | Luc counter | ELG1 genotoxic | Rab9 prom act | SMN2 splice enh
CCCCN(C(=O)c1ccc(OC)c([N+](=O)[O-])c1)c1c(N)n(CCC)c(=O)[nH]c1=O | 0% | -1% | . | -4% | -5% | .
CSc1nsc2nc(=O)c(/C=C3\C=Nc4ccccc43)c(N)n12 | 17µM* | 14% | -2% | ? | 28% | 3%
CCN(CC(=O)NC1CCS(=O)(=O)C1)S(=O)(=O)c1ccccc1Cl (stereo not given) | 4% | 1% | . | 3% | 6% | .
Cc1ccc(/C=N/Nc2ccc(C(=O)O)cc2)s1 | 0.54µM* | ? | ? | ? | ? | -98%
COc1ccc(C(=O)Nc2ccc(F)cc2F)cc1OC | -1% | 13% | -10% | 14% | 15% | 4%
CCn1cnc2cc(NC(=O)c3ccc(C)cc3)ccc21 | 11µM* | 2µM* | . | ? | 4µM* | .
COc1cccc(N2CCN(C(=O)c3ccc(C)c(NC(=O)c4nsc5ccccc45)c3)CC2)c1 | -2% | . | . | . | . | .
NS(=O)(=O)c1cccc(NC(=O)COC(=O)Cc2n[nH]c(=O)c3ccccc23)c1 | 2% | 1% | . | -2% | 0% | .
Nc1nc(SCC(=O)Nc2cc(-c3ccccc3)nn2-c2ccccc2)n[nH]1 | -19% | -2% | -8% | 3% | -4% | 22%
Cc1ccsc1/C=C1\SC(N)=NC1=O | ? | 18% | -9% | 14% | 25% | 15%
O=C(N/N=C/c1ccccc1F)c1ccccc1OCc1ccccc1 | 17µM* | -23% | . | -12% | -19% | .
O=C(NC1CC1)c1ccc(Cn2c(SCc3ccccc3F)nc3cccnc32)cc1 | 4.8µM* | . | . | . | . | .
Cc1ccc(-n2nc3c(c2NC(=O)C(C)(C)C)CS(=O)(=O)C3)cc1 | 2% | -5% | . | 1% | -4% | .
Cc1ccc(NC(=O)CCn2cnc3cc(C)c(C)cc32)cc1 | -11% | -1% | 3% | -2% | -1% | -5%
CCc1nnc(N/N=C/c2ccccc2Cl)n1N | -24% | 2% | 4% | 3% | -5% | -5%
CC1=NN(c2ccccc2)C(=O)/C1=C\c1ccc(Br)s1 | 9.5µM* | 2% | -7% | ? | -4% | 0%[1.84 µM]
CCOC(=O)[C@@H]1[C@H]2COc3cc(OC)ccc3[C@@H]2N2C(=O)N(c3ccccc3)C(=O)[C@@]12C | . | . | . | 1% | . | .
Cc1ccc(O)c(C(=O)CC(=O)c2cccc(F)c2)c1 | -7%[2.3 µM] | ? | 1% | 7% | ? | 35µM*
CCOc1ccc(N(CC(=O)Nc2nccs2)S(=O)(=O)c2c(C)[nH]c(=O)[nH]c2=O)cc1 | -11% | 0% | 0% | 1% | 2% | 3%
C/C(=N\Nc1ccccc1C)c1cccnc1 | 17µM* | 2% | . | 11% | 4% | .
CCOC(=O)Cc1csc(NC(=O)c2cc(=O)c3ccccc3o2)n1 | 17µM* | -2% | 1% | -3% | 13% | 5%
COc1ccc(C(=O)Nc2cccc(C(=O)N3CCCC3)c2)cc1 | 15µM* | ? | -1% | ? | 22% | ?
CN(C)c1ccc(NC(=O)CCSc2nc(-c3ccco3)cc(C(F)(F)F)n2)cc1 | 9.5µM* | . | . | . | . | 3%
Cc1cc(N)n(-c2ccc(C)c(C)c2)n1 | ? | 22% | . | ? | 29% | .
c1ccc(Nc2ccc(-n3ccnc3)nn2)cc1 | ? | -2% | -7% | 6% | 2% | 7%
SMILES | FLuc counter | NPC1 promoter act | Luc counter | ELG1 genotoxic | Rab9 prom act | SMN2 splice enh
CC1CCCCN1C(=O)COC(=O)CNC(=O)c1sc2ccccc2c1Cl (stereo not given) | ? | 0% | . | -2% | -4% | .
O=C(CCc1ccc(S(=O)(=O)N2CCOCC2)cc1)Nc1ccc(F)cc1[N+](=O)[O-] | . | . | . | -2% | . | .
Cc1cc(C)c(-c2csc(NC(=O)C3=COCCO3)n2)cc1C | 19µM* | 13% | . | 1% | 8% | .
Cc1ccc(/C=C/C(=O)NC2=NCCS2)cc1 | 1.3µM* | ? | -3% | 2.9µM* | 0.5µM* | 0.5µM*
C=CCn1c(SCc2c(C)noc2C)nc2ccccc2c1=O | 1% | -22% | -1% | 10µM* | -18% | -18%
Cc1ccc(SCC(=O)Nc2cccc(-c3nnc(-c4ccco4)o3)c2)cc1 | -11% | 3.2µM* | 3% | -4% | 3.2µM* | 22µM*
CCOc1ccccc1NC(=O)Nc1cccc(NC(C)=O)c1 | -15% | 0% | . | -1% | -5% | .
C=CCOC(=O)c1sc(NC(=O)c2ccco2)nc1C | 9.5µM* | ? | -20% | 21µM* | ? | ?
O=c1c2ccccc2cnn1-c1ccc2ccccc2c1 | 1.2µM* | 1.4µM* | -29% | ? | 1.8µM* | 5µM*
CC(=O)N/N=C\c1cccc(OC/C=C/c2ccccc2)c1 | 11µM* | 0.4µM* | . | ? | 0.45µM* | .
Cc1ccc(-c2cc(NC(=O)CSc3n[nH]c(N)n3)n(-c3ccccc3)n2)cc1 | 19µM* | 3% | 1% | -3% | 7% | 6%
CN(C)c1cccc(C(=O)NCCCSc2ccccc2)c1 | ? | 23% | . | ? | 20% | .
O=C(NCc1ccco1)c1ccc(COc2ccccc2[N+](=O)[O-])o1 | 0% | -5% | . | 0% | 3% | .
Cc1ccc(C(=O)CC(=O)c2ccccc2)cc1 | 9.5µM* | 2.5µM* | . | 25% | 2.2µM* | .
Cc1ccc(-c2csc(NC(=O)c3ccc(C)o3)n2)cc1 | ? | -1% | -4% | 0% | -2% | -4%
CC(C)(C)n1ncc2c(=O)n(Cc3ccccc3)cnc21 | 2% | . | . | . | . | .
COc1ccccc1CCNC(=O)C(=O)c1cn(CC(=O)N2CCCC2)c2ccccc12 | 11µM* | 23% | . | 2% | 26% | .
COc1ccc2c(c1OC)C(=O)N(c1cccc(/C=C/C(=O)O)c1)C2 | 3µM* | 29% | . | ? | 24% | .
CC[C@H](C)N(C)C(=O)c1cc2ccccc2c(-c2ccccc2Cl)n1 | . | . | 3% | . | . | .
COC(=O)Cc1[nH]n(-c2nc3ccccc3s2)c(=O)c1C(C)=Nc1ccc(Cl)cc1 | 12µM* | -44% | . | 2% | -58% | .
CC(C)Oc1ncnc2c1[nH]c1ccccc12 | 15µM* | -9% | . | -2% | -16% | .
O=[N+]([O-])c1ccc2[nH]c(O)c(N=Nc3ccc(F)cc3)c2c1 | 0% | 11% | . | 0% | -2% | .
O=C(CC1(O)C(=O)N(CCc2ccccc2)c2ccc(Br)cc21)c1ccccc1O (stereo not given) | -13% | . | . | . | . | -14%
Cc1ccc(C(=O)COC(=O)c2ccco2)cc1C | 1.5µM* | 1% | . | 23µM* | 13% | .
